Where a chain is given by its changes, count along the chain named.
Experiments:
Assay in all cases: PBM; 200 nM protein, PBS
Conditions in all cases: dsDNA, one strand shown
ALX3 [1] = target: ALX3 (Homo sapiens, UniProt O95076 139-225, N203Q)
ALX3 [2] = target: ALX3 (Homo sapiens, UniProt O95076 139-225)
ALX3 [3] = target: ALX3 (Homo sapiens, UniProt O95076 139-225, N203S)
HOXD13 [4] = target: HOXD13 (Homo sapiens, UniProt P35453 263-343, T313R)
HOXD13 [5] = target: HOXD13 (Homo sapiens, UniProt P35453 263-343)
NKX2-6 [6] = target: T1, NKX2-6 (Homo sapiens, UniProt A6NCS4 118-204)
T1 sequence: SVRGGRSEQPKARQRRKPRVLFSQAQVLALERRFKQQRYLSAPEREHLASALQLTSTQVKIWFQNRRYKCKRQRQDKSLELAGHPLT

HOXD13 [7] = target: HOXD13 (Homo sapiens, UniProt P35453 263-343, T313A)
NKX2-6 [8] = target: T2, NKX2-6 (Homo sapiens, UniProt A6NCS4 118-204, F151L)
T2 sequence: T1 sequence with F34L

HOXC10 = HOXC10 (Homo sapiens, UniProt Q9NYD6 254-340, K271E)
VAX1 [9] = target: VAX1 (Homo sapiens, UniProt Q5SQQ9 86-172)
VAX1 [10] = target: VAX1 (Homo sapiens, UniProt Q5SQQ9 86-172, T142I)
VAX1 [11] = target: VAX1 (Homo sapiens, UniProt Q5SQQ9 86-172, K157R)
VAX1 (Homo sapiens, UniProt Q5SQQ9 86-172, K157R), sequence (Q5SQQ9 86-172 K157R): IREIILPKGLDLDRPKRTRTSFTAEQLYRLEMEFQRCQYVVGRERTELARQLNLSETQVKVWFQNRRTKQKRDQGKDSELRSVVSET

ALX3 (Homo sapiens, UniProt O95076 139-225, N203S), sequence (O95076 139-225 N203S): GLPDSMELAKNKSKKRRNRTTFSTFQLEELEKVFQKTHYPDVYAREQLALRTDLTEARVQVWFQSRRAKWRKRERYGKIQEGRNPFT
ALX3 (Homo sapiens, UniProt O95076 139-225), sequence (O95076 139-225): as the sequence (O95076 139-225 N203S) above, with S65N counted along it
ALX3 (Homo sapiens, UniProt O95076 139-225, N203Q), sequence (O95076 139-225 N203Q): as the sequence (O95076 139-225 N203S) above, with S65Q counted along it
HOXD13 (Homo sapiens, UniProt P35453 263-343), sequence (P35453 263-343): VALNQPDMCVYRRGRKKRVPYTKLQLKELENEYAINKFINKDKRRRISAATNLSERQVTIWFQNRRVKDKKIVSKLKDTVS
HOXD13 (Homo sapiens, UniProt P35453 263-343, T313A), sequence (P35453 263-343 T313A): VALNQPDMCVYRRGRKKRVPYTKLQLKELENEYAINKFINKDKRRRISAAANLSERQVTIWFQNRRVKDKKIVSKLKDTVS
HOXD13 (Homo sapiens, UniProt P35453 263-343, T313R), sequence (P35453 263-343 T313R): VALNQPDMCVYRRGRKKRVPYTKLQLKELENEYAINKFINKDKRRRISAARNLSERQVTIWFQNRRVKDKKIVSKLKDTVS
VAX1 (Homo sapiens, UniProt Q5SQQ9 86-172, T142I), sequence (Q5SQQ9 86-172 T142I): as the sequence (Q5SQQ9 86-172 K157R) above, with T57I, R72K counted along it
VAX1 (Homo sapiens, UniProt Q5SQQ9 86-172), sequence (Q5SQQ9 86-172): as the sequence (Q5SQQ9 86-172 K157R) above, with R72K counted along it
HOXC10, sequence (Q9NYD6 254-340 K271E): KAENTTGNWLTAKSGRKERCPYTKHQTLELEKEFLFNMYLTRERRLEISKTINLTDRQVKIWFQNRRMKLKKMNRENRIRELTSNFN

## AGTTACAG
ALX3 [1]
  binding signal: 8.16 upbm affinity estimate (log intensity, higher = more binding, comparable within an allelic series)
ALX3 [2]
  binding signal: 8.82 upbm affinity estimate (log intensity, higher = more binding, comparable within an allelic series)
ALX3 [3]
  binding signal: 8.25 upbm affinity estimate (log intensity, higher = more binding, comparable within an allelic series)

## ATAGCAAT
HOXD13 [4]
  binding signal: 10.2 upbm affinity estimate (log intensity, higher = more binding, comparable within an allelic series)
HOXD13 [5]
  binding signal: 10.7 upbm affinity estimate (log intensity, higher = more binding, comparable within an allelic series)

## GCCTCCAC
HOXD13 [4]
  binding signal: 9.56 upbm affinity estimate (log intensity, higher = more binding, comparable within an allelic series)
NKX2-6 [6]
  binding signal: 9.6 upbm affinity estimate (log intensity, higher = more binding, comparable within an allelic series)
HOXD13 [5]
  binding signal: 9.59 upbm affinity estimate (log intensity, higher = more binding, comparable within an allelic series)
HOXD13 [7]
  binding signal: 9.61 upbm affinity estimate (log intensity, higher = more binding, comparable within an allelic series)
NKX2-6 [8]
  binding signal: 9.3 upbm affinity estimate (log intensity, higher = more binding, comparable within an allelic series)

## GCATTAGA
ALX3 [1]
  binding signal: 8.11 upbm affinity estimate (log intensity, higher = more binding, comparable within an allelic series)
ALX3 [2]
  binding signal: 9.95 upbm affinity estimate (log intensity, higher = more binding, comparable within an allelic series)
ALX3 [3]
  binding signal: 8.12 upbm affinity estimate (log intensity, higher = more binding, comparable within an allelic series)

## CATTTGCC
ALX3 [1]
  binding signal: 7.93 upbm affinity estimate (log intensity, higher = more binding, comparable within an allelic series)
ALX3 [2]
  binding signal: 8.86 upbm affinity estimate (log intensity, higher = more binding, comparable within an allelic series)
ALX3 [3]
  binding signal: 7.93 upbm affinity estimate (log intensity, higher = more binding, comparable within an allelic series)

## TATAAACA
HOXD13 [4]
  binding signal: 10.7 upbm affinity estimate (log intensity, higher = more binding, comparable within an allelic series)

## ATCGCTAA
ALX3 [1]
  binding signal: 8.25 upbm affinity estimate (log intensity, higher = more binding, comparable within an allelic series)
ALX3 [2]
  binding signal: 9.67 upbm affinity estimate (log intensity, higher = more binding, comparable within an allelic series)
ALX3 [3]
  binding signal: 8.28 upbm affinity estimate (log intensity, higher = more binding, comparable within an allelic series)

## ATAACACG
HOXD13 [4]
  binding signal: 10.1 upbm affinity estimate (log intensity, higher = more binding, comparable within an allelic series)
HOXD13 [5]
  binding signal: 10.7 upbm affinity estimate (log intensity, higher = more binding, comparable within an allelic series)

## CCCGGCCA
HOXD13 [4]
  binding signal: 9.5 upbm affinity estimate (log intensity, higher = more binding, comparable within an allelic series)
NKX2-6 [6]
  binding signal: 9.65 upbm affinity estimate (log intensity, higher = more binding, comparable within an allelic series)
HOXD13 [5]
  binding signal: 9.64 upbm affinity estimate (log intensity, higher = more binding, comparable within an allelic series)
HOXD13 [7]
  binding signal: 9.63 upbm affinity estimate (log intensity, higher = more binding, comparable within an allelic series)
NKX2-6 [8]
  binding signal: 9.26 upbm affinity estimate (log intensity, higher = more binding, comparable within an allelic series)

## AATATTAA
ALX3 [1]
  binding signal: 8.6 upbm affinity estimate (log intensity, higher = more binding, comparable within an allelic series)
ALX3 [3]
  binding signal: 8.69 upbm affinity estimate (log intensity, higher = more binding, comparable within an allelic series)

## TATATTAA
HOXD13 [4]
  binding signal: 10.7 upbm affinity estimate (log intensity, higher = more binding, comparable within an allelic series)

## TCTATTAA
HOXD13 [4]
  binding signal: 10.7 upbm affinity estimate (log intensity, higher = more binding, comparable within an allelic series)

## ATTAGTTA
ALX3 [1]
  binding signal: 8.55 upbm affinity estimate (log intensity, higher = more binding, comparable within an allelic series)
ALX3 [3]
  binding signal: 8.67 upbm affinity estimate (log intensity, higher = more binding, comparable within an allelic series)

## TTAACTAA
ALX3 [1]
  binding signal: 8.53 upbm affinity estimate (log intensity, higher = more binding, comparable within an allelic series)
ALX3 [3]
  binding signal: 8.65 upbm affinity estimate (log intensity, higher = more binding, comparable within an allelic series)

## CATTTATA
HOXD13 [4]
  binding signal: 10.7 upbm affinity estimate (log intensity, higher = more binding, comparable within an allelic series)

## ATTTAAAT
ALX3 [1]
  binding signal: 8.56 upbm affinity estimate (log intensity, higher = more binding, comparable within an allelic series)
ALX3 [3]
  binding signal: 8.68 upbm affinity estimate (log intensity, higher = more binding, comparable within an allelic series)

## TCCATAAA
HOXC10
  binding signal: 11.4 upbm affinity estimate (log intensity, higher = more binding, comparable within an allelic series)

## CCCTGACC
VAX1 [9]
  binding signal: 7.22 upbm affinity estimate (log intensity, higher = more binding, comparable within an allelic series)
VAX1 [10]
  binding signal: 7.35 upbm affinity estimate (log intensity, higher = more binding, comparable within an allelic series)
VAX1 [11]
  binding signal: 7.27 upbm affinity estimate (log intensity, higher = more binding, comparable within an allelic series)

## CCGCGCTC
HOXD13 [4]
  binding signal: 9.52 upbm affinity estimate (log intensity, higher = more binding, comparable within an allelic series)
HOXD13 [5]
  binding signal: 9.5 upbm affinity estimate (log intensity, higher = more binding, comparable within an allelic series)
HOXD13 [7]
  binding signal: 9.47 upbm affinity estimate (log intensity, higher = more binding, comparable within an allelic series)

## ATATAAAC
HOXD13 [4]
  binding signal: 10.8 upbm affinity estimate (log intensity, higher = more binding, comparable within an allelic series)
HOXD13 [5]
  binding signal: 11.8 upbm affinity estimate (log intensity, higher = more binding, comparable within an allelic series)
HOXD13 [7]
  binding signal: 11.5 upbm affinity estimate (log intensity, higher = more binding, comparable within an allelic series)

## GGAGCAAC
HOXD13 [4]
  binding signal: 9.51 upbm affinity estimate (log intensity, higher = more binding, comparable within an allelic series)
HOXD13 [5]
  binding signal: 9.53 upbm affinity estimate (log intensity, higher = more binding, comparable within an allelic series)
HOXD13 [7]
  binding signal: 9.56 upbm affinity estimate (log intensity, higher = more binding, comparable within an allelic series)

## CCGTAAAA
HOXD13 [4]
  binding signal: 10.5 upbm affinity estimate (log intensity, higher = more binding, comparable within an allelic series)
HOXD13 [5]
  binding signal: 11.8 upbm affinity estimate (log intensity, higher = more binding, comparable within an allelic series)
HOXD13 [7]
  binding signal: 11.6 upbm affinity estimate (log intensity, higher = more binding, comparable within an allelic series)

## GCACCGGA
HOXD13 [4]
  binding signal: 9.55 upbm affinity estimate (log intensity, higher = more binding, comparable within an allelic series)
HOXD13 [5]
  binding signal: 9.43 upbm affinity estimate (log intensity, higher = more binding, comparable within an allelic series)
HOXD13 [7]
  binding signal: 9.61 upbm affinity estimate (log intensity, higher = more binding, comparable within an allelic series)

## CGCACAGC
HOXD13 [4]
  binding signal: 9.44 upbm affinity estimate (log intensity, higher = more binding, comparable within an allelic series)
HOXD13 [5]
  binding signal: 9.48 upbm affinity estimate (log intensity, higher = more binding, comparable within an allelic series)
HOXD13 [7]
  binding signal: 9.53 upbm affinity estimate (log intensity, higher = more binding, comparable within an allelic series)

## CTACGTAG
HOXD13 [4]
  binding signal: 9.84 upbm affinity estimate (log intensity, higher = more binding, comparable within an allelic series)
HOXD13 [5]
  binding signal: 9.97 upbm affinity estimate (log intensity, higher = more binding, comparable within an allelic series)
HOXD13 [7]
  binding signal: 9.71 upbm affinity estimate (log intensity, higher = more binding, comparable within an allelic series)

## CGAAGGCG
HOXD13 [4]
  binding signal: 9.52 upbm affinity estimate (log intensity, higher = more binding, comparable within an allelic series)
HOXD13 [5]
  binding signal: 9.45 upbm affinity estimate (log intensity, higher = more binding, comparable within an allelic series)
HOXD13 [7]
  binding signal: 9.53 upbm affinity estimate (log intensity, higher = more binding, comparable within an allelic series)

## CGCCGCCC
HOXD13 [4]
  binding signal: 9.48 upbm affinity estimate (log intensity, higher = more binding, comparable within an allelic series)
HOXD13 [5]
  binding signal: 9.53 upbm affinity estimate (log intensity, higher = more binding, comparable within an allelic series)
HOXD13 [7]
  binding signal: 9.6 upbm affinity estimate (log intensity, higher = more binding, comparable within an allelic series)

## CATCGGGG
HOXD13 [4]
  binding signal: 9.56 upbm affinity estimate (log intensity, higher = more binding, comparable within an allelic series)
HOXD13 [5]
  binding signal: 9.66 upbm affinity estimate (log intensity, higher = more binding, comparable within an allelic series)
HOXD13 [7]
  binding signal: 9.72 upbm affinity estimate (log intensity, higher = more binding, comparable within an allelic series)

From paper PMC11006913
